High-throughput results from PubChem BioAssay.
This is a sample that favours compounds with a hit; in the whole collection about 2.4% have one here.
D2 ag-1 – HTS Assay for Allosteric Agonists of the Human D2 Dopamine Receptor: Primary Screen for Agonists | D(2) dopamine receptor (Homo sapiens), P14416 | HEK293 T-REx D2 cells, calcium flux agonist mode | activation, % at 2 µM | hit rate 0.53% among 340,000;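 active = activation over 3 SD above normal in the single-dose calcium agonist read, cut at about 30% in these data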; note: 0% is about no effect
Target sequence (P14416 whole entry, looked up): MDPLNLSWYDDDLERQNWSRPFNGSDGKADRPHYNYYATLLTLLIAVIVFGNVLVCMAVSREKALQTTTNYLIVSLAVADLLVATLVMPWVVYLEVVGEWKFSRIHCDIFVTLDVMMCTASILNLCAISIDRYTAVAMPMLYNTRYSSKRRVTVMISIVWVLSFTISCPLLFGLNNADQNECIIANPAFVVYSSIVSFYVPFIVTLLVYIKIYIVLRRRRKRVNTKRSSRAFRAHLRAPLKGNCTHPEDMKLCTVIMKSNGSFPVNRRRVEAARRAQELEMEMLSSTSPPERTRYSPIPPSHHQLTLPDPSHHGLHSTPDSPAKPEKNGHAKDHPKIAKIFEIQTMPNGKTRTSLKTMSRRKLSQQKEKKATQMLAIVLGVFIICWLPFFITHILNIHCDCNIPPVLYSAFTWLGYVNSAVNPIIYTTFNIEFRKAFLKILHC
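Calcium-flux readout, 1 cycle/sec over 180 s following compound pin transfer, in inducible HEK293 Trex D2 cells (force-coupled); dopamine controls included. Positive calcium responses during this window marked compounds as potential agonists.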
D2 PAM-1 – Beta-Arrestin HTS for Positive Allosteric Modulators of the Human D2 Dopamine Receptor: Potentiators | D(2) dopamine receptor (Homo sapiens), P14416 | DiscoveRx D2 beta-arrestin cells, luminescence, 90 min; 100% = 57 uM dopamine signal | potentiation, % (no concentration beside the values) | hit rate 0.23% among 360,000; in the data active = potentiation above about 50%; inconclusive = mostly about 30% to 49%
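PathHunter D2 cells, attached overnight at 37 deg C, received compound in DMSO plus dopamine at EC20 (50 nM final) for 90 min at 37 deg C. Beta-arrestin recruitment was read as luminescence after 1 h with detection reagent at ambient temperature.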
D2 antag – HTS Assay for Allosteric Antagonists of the Human D2 Dopamine Receptor: Primary Screen for Antagonists | HEK293 TREx D2 cells, calcium flux, dopamine EC80 | inhibition, % at 10 µM | hit rate 2% among 340,000; in the data active = inhibition above about 30%; inactive = below that, where a call was filed; note: 0% is about no effect
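Tetracycline-induced HEK293 TREx cells expressing D2 receptor forced-coupled to calcium signalling, loaded with no-wash calcium dye. Compounds added and calcium flux read 180 s, then dopamine added at EC80 and read a further 180 s.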
D2 ag-2 – Beta-Arrestin HTS for Positive Allosteric Modulators of the Human D2 Dopamine Receptor: Agonists | D(2) dopamine receptor (Homo sapiens), P14416 | hit rate 0.084% among 360,000 | DiscoveRx PathHunter D2 beta-arrestin, luminescence, 90 min; 100% = 57 uM dopamine signal | activation, % (no concentration beside the values); in the data active = activation above about 40%; inconclusive = between about 15% and that limit
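DiscoveRx PathHunter D2 beta-arrestin cells (2,100/well) attached overnight, then compound-stimulated 90 min at 37 C in HBSS/10 mM HEPES/0.1% Tween-20 buffer; beta-galactosidase complementation read by luminescence after 1 h at ambient temperature. Dopamine 57 uM final (EC100) as control.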
D2 PAM-2 – HTS Assay for Positive Allosteric Modulators of the Human D2 Dopamine Receptor: Primary Screen for Potentiators | potentiation, % at 10 µM | HEK293 T-REx D2, calcium flux, EC20 dopamine potentiation | D(2) dopamine receptor (Homo sapiens), P14416 | hit rate 0.34% among 340,000;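 active = potentiation over 3 SD above the plate norm, cut at about 30% in these data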; note: 0% is about no effect
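Tetracycline-induced HEK293 T-REx cells force-coupled to calcium signalling expressed D2; compounds were pin-added after a 10 s baseline, read kinetically 180 s, then an EC20 dopamine challenge followed with a further 180 s calcium read.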
Numbers without * were called inactive; ? = inconclusive; . = no result given; ! = a repeat was not active.

SMILES	D2 ag-1	D2 PAM-1	D2 antag	D2 ag-2	D2 PAM-2
CCCCOC(=O)C1=C(C)NC(=O)NC1c1ccc([N+](=O)[O-])s1 (stereo not drawn)	1.8	57.8*	4.8	2.0	4.8
Cc1cc(-c2ccccc2)nc2cc(C(=O)NCc3ccco3)nn12	-0.4	-3.9	1.3	-2.4	35.5*
O=C(NCc1ccccc1)c1ccc2c(c1)C(=O)N(CC1CCCO1)C2=O (stereo not drawn)	-0.9	-4.6	31.0*	3.5	-9.9
Cc1c(C(=O)Nc2ccc(F)c(Cl)c2)sc2nc3n(c(=O)c12)CCC3	0.3	.	.	.	-1.6
O=C1CCCc2ccccc2N1	1.1	1.1	-5.8	8.2	45.9*
O=C(O)c1ccc(-c2ccc(/C=N/Nc3ccc([N+](=O)[O-])cc3)o2)cc1	53.8*	-4.7	8.0	-5.5	-3.7
COc1ccccc1NC(=O)CC12CC3CC(CC(Br)(C3)C1)C2	0.6	-3.6	-1.8	0.5	5.0
CN(C)CCNc1ncnc2c1sc1nc(N3CCCC3)c3c(c12)CC(C)(C)OC3	1.5	-18.2	-0.9	0.4	-17.8
Cc1ccc(CCNC(=O)CCS(=O)(=O)c2cc3c(cc2C)NC(=O)CO3)cc1	0.1	-6.4	42.6*	0.3	16.4
CCC(C)CNC(=O)c1[nH]c(C(F)(F)F)nc1-c1ccccc1 (stereo not drawn)	.	-1.6	.	-1.2	.
COc1ccc(-n2c(=O)c3ccccc3n(CC(=O)NCCc3ccccc3)c2=O)c(OC)c1	-0.4	.	.	.	-9.9
Cc1c(Cl)c(C(F)(F)F)nn1CC(=O)NCc1ccco1	2.1	-8.0	39.9*	0.2	.
CCOC(=O)c1cc2c(=O)n3ccccc3nc2n(CC(C)C)c1=NC(=O)COc1ccc(Cl)cc1	0.0	.	.	.	-12.5
CC(C)(C)CC(=O)Nc1ccc(S(=O)(=O)N2CCCC2)cc1	-1.0	-1.5	-3.2	0.2	43.5*
Cc1ccc(-c2nc(CS(=O)CC(=O)NCCN(CC(C)C)CC(C)C)c(C)o2)cc1 (stereo not drawn)	-0.8	-3.5	1.2	-1.2	105.9*
COc1ccc(CCNC(=S)NC2CCN(Cc3ccccc3)CC2)cc1	0.9	-18.8	71.2*	-2.5	-29.5
CN(CCOc1ccc(Cl)cc1)C(=O)c1ccc(S(=O)(=O)N2CCOCC2)cc1	-1.0	-1.0	6.5	-3.1	1.9
CN1C2CCC1CC(OC(c1ccccc1)c1ccccc1)C2 (stereo not drawn)	-0.3	-23.7	36.2*	-2.5	-23.7
O=C1OC(c2ccccc2)(c2ccc(O)cc2)c2ccccc21 (stereo not drawn)	.	-2.3	.	-0.7	.
COc1cc2c(cc1OC)C1C/C(=N\O)C(CC(C)C)CN1CC2 (stereo not drawn)	4.6	-40.5	59.7*	-0.7	-19.9
Clc1ccc(CNC2CCN(Cc3ccccc3)CC2)cc1	2.8	-13.3	-11.8	-3.1	1.2
CNC(=O)NC(=O)CN1C(=O)NC2(CCOc3ccccc32)C1=O (stereo not drawn)	-0.9	-5.0	31.2*	0.3	19.2
COc1ccc(-n2ncc3c2CC(C)(C)CC3NC(=O)c2oc(C)cc2C)cc1 (stereo not drawn)	-0.4	1.4	-11.0	-5.6	36.5*
Oc1ccc(N2CCN(c3ncnc4sc5c(c34)CCC5)CC2)cc1	-0.4	68.3*	-9.1	11.1	4.3
Cc1ccc(NC(=O)CSc2nc(-c3cccs3)cc(C(F)(F)F)n2)cc1C	-0.6	.	.	.	-6.1
SMILES	D2 ag-1	D2 PAM-1	D2 antag	D2 ag-2	D2 PAM-2
O=C(CSc1ncc(-c2ccc(F)cc2)n1Cc1ccco1)Nc1ccc2c(c1)OCO2	1.2	-23.8	36.6*	-3.0	-16.0
CCCNC(=O)COc1ncnc2sccc12	2.1	7.0	33.1*	7.1	14.5
COc1ccc(C(CNC(=O)C(CCSC)NC(=O)c2ccccc2Cl)N2CCCCC2)cc1 (stereo not drawn)	0.8	-16.9	40.7*	-3.3	-5.0
Cc1cccc(C)c1NC(=O)c1cc(S(=O)(=O)N2CCc3ccccc3C2)ccc1F	1.0	.	.	.	9.5
CN1/C(=C/C=N/n2cnnc2)C(C)(C)c2ccccc21	-1.0	1.9	56.3*	-0.5	.
COC(=O)/C=c1/s/c(=C(/C#N)C(=O)N2CCCCC2)n(-c2ccccc2)c1=O	0.9	-6.3	-12.9	-5.0	-1.8
Cc1ccc(S(=O)(=O)Nc2ccc3c(c2)nc(CCN2CCCC2)n3C)cc1	-1.2	-27.7	39.5*	-2.3	-5.1
CN(Cc1nc(-c2cccc(Cl)c2)no1)C1CCOCC1	0.0	-9.8	46.9*	0.9	7.1
CCCc1nnc(NC(=O)CCC(=O)N2CCN(CCOc3ccc(C)cc3)CC2)s1	-2.3	3.1	-2.3	0.1	11.2
COC(=O)c1ccc(COC(=O)[C@@H]2CC(O)CN2S(=O)(=O)c2ccccc2[N+](=O)[O-])cc1 (stereo partly drawn)	-0.2	4.1	8.0	1.5	6.4
COc1ccc(NC(=O)c2cc3c(=O)n4ccccc4nc3n2C)cc1OC	-0.5	2.4	-8.5	3.6	34.7*
OC(COc1c(F)cc(Br)cc1F)CN1CCc2ccccc2C1 (stereo not drawn)	-0.6	-77.4	64.8*	-3.4	-33.1
O=C(CSc1ncnc2nc[nH]c12)c1ccc(Cl)cc1	1.8	-1.4	14.2	5.7	2.5
COc1cc2[nH]c(=S)nc(NCc3ccccc3)c2cc1OC	-1.1	-6.2	-3.8	9.5	5.3
Fc1cccc(Cc2noc(CN3CCC(c4ccncc4)CC3)n2)c1	0.4	-6.9	52.6*	7.9	0.3
c1ccc(-c2ccccc2OCCCN2CCCCC2)cc1	-0.5	-31.1	43.1*	-1.5	-29.9
COc1ccc(Cl)cc1NS(=O)(=O)c1cccc(C(=O)NCC(c2ccco2)N2CCCC2)c1 (stereo not drawn)	0.2	-49.5	38.5*	-7.1	-22.2
Cc1ccc(-c2nnc(SCC(=O)N/N=C/c3c(C)nn(-c4ccccc4)c3C)n2-c2ccc(C)cc2)cc1	-1.0	13.9	-3.2	-3.6	-4.7
OC(COc1ccccc1)CN1CCN(CC(O)COc2ccccc2)CC1 (stereo not drawn)	0.7	-4.2	30.5*	-3.6	0.1
CC1CC(OCC(O)CN2CCOCC2)CC(C)(C)C1 (stereo not drawn)	-0.1	1.3	45.8*	1.1	-3.7
COc1ccc(C)cc1NC(=O)Cn1c(=O)ccc2cc(S(=O)(=O)N3CCC(C)CC3)ccc21	0.3	.	.	.	12.3
CN1CCN(C(=O)Cn2c(-c3cccs3)cc3ccccc32)CC1	0.3	.	.	.	0.8
Cc1ccc(C2C3=C(CC(C)(C)CC3=O)Nc3n[nH]c(C)c32)cc1 (stereo not drawn)	0.3	-6.7	-33.3	-0.2	12.8
COc1ccc(Nc2cc(C)c3cc(NC(=O)COc4cccc(C)c4)ccc3n2)cc1	1.4	.	.	.	0.2
O=S(=O)(NCC(c1cccs1)S(=O)(=O)c1ccccc1)c1ccccc1 (stereo not drawn)	2.1	.	.	.	-4.1
CCC1CCCCN1CCCNC(=O)c1cc2c(=O)oc3ccc(C)cc3c2s1 (stereo not drawn)	0.8	-24.4	35.5*	3.2	-1.7
CCC(=O)c1cn(CC(=O)Nc2ccc(F)cc2)c2ccccc12	.	-14.5	.	-12.1	.
